The results in this text go back to PubChem BioAssay AID624498 (National Center for Advancing Translational Sciences (NCATS), 2012).

Calls of active or inactive are those of the source.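 The calls were made as follows: active = a band for the stress protein GRP78 appears on a western blot of treated cells; inactive = no band seen on the blot.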

This assay is described as follows: Hit Validation Western Blot Assay for Inducers of ERSR: Assessment of GRP78 Upregulation. Conditions: cells, 4-24 h. The source says:
Primary protein unfolding takes place for many diseases, including diabetes and hypoxia, , and triggers a reaction in the cells called ER stress response (ERSR). ). ERSR is designed as a repair mechanism, but ultimately leads to cell death via apoptosis if conditions triggering protein unfolding persist (1). The molecular clue to ERSR activation is the enhancement of the expression of key molecular chaperones, including the glucose regulated protein (GRP) 78. GRP78 is the main sensor for protein folding and the main actuator of the ERSR. In a collaboration between the Southern Research Institute and the NIH Chemical Genomics Center, a cell based screen was developed that reliably uses GRP78 as a sensor to identify small molecules as inducers of ERSR. In resting conditions, GRP78 binds proteins and acts as a natural repressor. Once unfolded proteins are present in the ER, GRP78 releases some of the repressors and binds to the unfolded proteins. The release of the repressors executes the ERSR program. Using a human glioma cell line in a miniaturized, luminescent format, a high-throughput screen was developed to identify actuators of the ERSR. In this assay, hits identified in the primary ERSR screen were characterized for their effects on wild type GRP78 upregulation using a western blot secondary assay. NIH Chemical Genomics Center [NCGC] […]
`Cc1noc(C)c1C(=O)N1CCC2(CCCN(C(c3ccccc3)c3ccccc3)C2)CC1`: the outcome was “active; yes”.
